Compound activity from PubChem BioAssay.
PrP 5UTR inh = inhibition of PrP 5' UTR reporter expression. cell-based PrP 5' UTR mRNA reporter, plate reader. inhibition, % (no concentration beside the values). 0.35% of 340,000 active. AID 488862; in the data active = inhibition above about 52%; note: 0 = median of the neutral control wells
PrPC surface inh = inhibitors of human cell surface prion protein PrPC; P04156; TR-FRET read-out; inhibition, % at 13.8 µM; 0.43% of 370,000 active; AID 720596; in the data active = inhibition above about 24%; note: 0% = median of the test wells and 100% = reference compound wells
FadD28 FP inh = blocks FadD28 binding to the bisubstrate probe; fluorescence polarization; inhibition, % at 12.5 µM; 0.22% of 360,000 active; in the data active = inhibition above about 8.5%, passing the limit was not always enough; inconclusive = no clear call, values can overlap the other calls
BH1578 lux ind = induces V. cholerae light production without autoinducers; activation, % at 18.7 µM; V. cholerae BH1578 lux reporter, luminescence, 6 h; 0.16% of 350,000 active; AID 588436; in the data active = activation mostly above about 9.7%, no sharp cut-off; inconclusive = no clear call, values can overlap the other calls; inactive = mostly below about 3.7%
PriA SSB inh = K. pneumoniae PriA-SSBct interaction inhibition. 0.6% of 430,000 active. AlphaScreen SSBct-PriA binding, biotinylated peptide. inhibition, % at 33 µM; in the data active = inhibition mostly above about 37%, no sharp cut-off; inactive = mostly below about 20%;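 note: plate controls were negative control peptide for no effect and reference peptide for full effect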
PrP 5UTR single = prion 5' UTR mRNA inhibition, cherry-pick retest. 48% of 1,100 active. shares compounds with PrP 5UTR inh. cell-based prion protein 5' UTR reporter, plate reader. inhibition, % at 2.5 µM; in the data active = inhibition above about 54%; inconclusive = no clear call, values can overlap the other calls
An asterisk follows results filed as active; i = inactive; ? = inconclusive; / = not tested or not shown. Most compounds without a hit are left out; they make up all but 1.4% or so of the library.

SMILES	PrP 5UTR inh	PrPC surface inh	FadD28 FP inh	BH1578 lux ind	PriA SSB inh	PrP 5UTR single
Cc1ccc(OCCC(=O)OCC(=O)c2c(N)n(CC(C)C)c(=O)n(C)c2=O)cc1	89.5*	-3.2	?	i	-9.1	1.5
Cc1ccc(NC(=O)/C=C/c2ccco2)nc1	69.5*	-11.3	-2.0	-0.3	1.9	83.9*
COc1cc(OC)cc(C2=NN(C(=O)c3cccs3)[C@H](c3ccccc3Cl)C2)c1	/	/	/	/	10.0	/
CCOC(=O)C(C)Oc1cccc2c(=O)n(CC(=O)NCc3ccc(F)cc3)ccc12 (stereo unspecified)	79.4*	-2.0	0.0	-0.2	-7.2	90.8*
CN(C)c1ccc(/C=N/N=C2/NC(=O)/C(=C/c3ccc([N+](=O)[O-])cc3)S2)cc1	62.5*	-17.3	-0.9	-1.7	/	31.0
CCn1nnnc1NC(=O)c1cccc(OC)c1	-46.9	-2.8	-3.0	-0.4	2.2	/
Nc1cc(C(Cl)=C(Cl)Cl)c(S(N)(=O)=O)cc1S(N)(=O)=O	64.2*	3.7	-1.1	0.6	-9.5	-2.1
COc1coc(C(=O)Nc2ccc(N(C)C)cc2)cc1=O	/	/	/	/	1.0	/
Cc1nn(-c2ccccc2)c2c1CC(=O)Nc1ccccc1-2	64.4*	12.4	-1.5	i	-22.1	80.0*
COc1ccccc1C=NNC(=O)c1nnn(-c2nonc2N)c1CN(C)c1ccccc1	/	/	/	/	13.2	/
Cc1ccc(C2(c3ccccc3)NC(=O)N(CC(=O)NCc3ccccc3)C2=O)cc1C (stereo unspecified)	79.6*	16.4	-4.2	-1.6	-4.4	-3.9
CC(C)Oc1nc(-c2ccc(Cl)cc2)nc2ccccc12	-15.1	3.8	-1.1	-0.2	-4.5	/
NC(Cc1ccc(Cl)cc1)c1csc(Nc2nccc(C(F)(F)F)n2)n1 (stereo unspecified)	/	-6.1	-14.2	-0.9	/	/
N/C(=N\OCc1ccc([N+](=O)[O-])cc1)c1ccccn1	85.2*	/	/	/	/	79.9*
CC(=O)c1c(C)[nH]c(C(=O)COC(=O)CCCOc2ccccc2)c1C	58.3*	-5.6	0.4	-1.4	-13.4	?
CCSc1nc(-c2ccccc2)nc(C(Cl)Cl)n1	63.2*	5.5	-4.2	i	-21.8	79.1*
CCN(CC)c1ccc2cc(-c3nc4ccccc4[nH]3)c(=O)oc2c1	58.1*	/	0.2	i	-21.7	65.5*
Cc1ccc(C(=O)Nc2ncc(Cc3ccc(SC(F)F)cc3)s2)cc1	62.3*	4.8	-1.9	-0.3	-0.4	88.8*
COc1ccc2cc3c(N)nn(C(=O)c4ccccc4Cl)c3nc2c1	57.6*	-12.7	-2.9	-0.5	-12.4	47.0
O=C(CN1C(=O)COc2ccccc21)Nc1ccccc1	/	/	/	/	37.2	/
COc1ccc(-c2cc(-c3cccs3)c(C#N)c(SCC(=O)NCc3ccco3)n2)cc1	67.9*	/	-6.8	6.7	31.0	86.5*
Cc1ccc(S(=O)(=O)N(C)c2c(C)ccc(S(=O)(=O)NC(C)(C)C)c2C)cc1	82.0*	-0.9	-1.6	-0.2	-2.3	-38.7
CCC(=NN1CCCCCC1)c1c(O)n(-c2ccc(C)cc2)c(=O)[nH]c1=O	/	/	/	/	-14.8	/
Cc1ccc(C(=O)Nc2ncc([N+](=O)[O-])s2)cc1	71.0*	-5.3	2.5	2.9	-1.2	72.6*
Cc1cc(NC(=O)CSc2nc(-c3ccco3)cc(C(F)(F)F)n2)no1	66.9*	10.8	-0.6	0.3	-16.2	89.8*
SMILES	PrP 5UTR inh	PrPC surface inh	FadD28 FP inh	BH1578 lux ind	PriA SSB inh	PrP 5UTR single
Cc1ccc(-n2cccn2)c(CN2CCCC(CNC(=O)c3ccc(F)cc3)C2)c1 (stereo unspecified)	80.0*	-12.2	-2.5	-4.5	-3.1	1.2
CCCNC(=O)Cc1coc2ccc3ccccc3c12	/	/	/	/	5.0	/
O=c1[nH]c(O)c(C=NC2CCCCC2)c(=O)[nH]1	-10.3	9.1	-4.1	-0.9	-2.9	/
N#Cc1nc(-c2ccccc2)oc1N1CCCCC1	-17.2	/	1.1	-0.4	3.2	/
Cc1nc(-c2ccc(N3CCN(C(=O)Cc4cccc5ccccc45)CC3)nc2)no1	/	/	/	/	-6.0	/
COc1ccc(Cl)cc1C(=O)NCCc1sc(-c2ccc(F)cc2)nc1C	/	/	/	/	-7.0	/
CC(=O)OC1CC(OC2C(O)CC(OC3C(O)CC(OC4CCC5(C)C(CCC6C5CC(O)C5(C)C(C7=CC(=O)OC7)CCC65O)C4)OC3C)OC2C)OC(C)C1OC1OC(CO)C(O)C(O)C1O (stereo unspecified)	90.4*	1.3	-3.1	0.2	-9.3	89.6*
CC12CCC(O)CC1CCC1C2CCC2(C)C(C3=CC(=O)OC3)CCC12O (stereo unspecified)	79.1*	-2.8	-2.5	5.6	-7.1	81.9*
COc1ccc(/C=N/NC(=O)c2cc3c(OC)ccc(OC)c3[nH]2)cc1O	60.0*	-6.0	7.2	-2.2	/	78.2*
CN1CCN(Cc2nc3c(c(=O)n(C)c(=O)n3C)n2CCCc2ccccc2)CC1	-23.0	-4.2	-1.7	i	-20.2	/
O=C(C1CCN(c2ccc(-c3cccs3)nn2)CC1)N1CCc2ccccc21	/	/	/	/	-11.0	/
CC(=O)OC(C)(C)/C=C/C(=O)[C@](C)(O)C1[C@H](O)C[C@@]2(C)C3CC=C4C(C[C@H](O)C(=O)C4(C)C)[C@]3(C)C(=O)C[C@]12C (stereo partly specified)	83.6*	/	-2.0	-0.4	/	89.9*
CCN1CCN(c2ccc(N3CCN(C(=O)c4ccc(C)c(C)c4)CC3)nn2)CC1	/	/	/	/	-2.0	/
O=C(NN=C(c1ccccc1)c1ccccn1)c1ccccc1Cl	/	/	/	/	-7.5	/
Clc1nc(-c2ccccn2)nc2scc(-c3ccccc3)c12	-16.4	-0.1	-5.9	-0.3	-9.2	/
CC1CCN(C(=O)/C(=C\c2cccs2)NC(=O)c2ccccc2)CC1	59.1*	-2.5	-0.5	-0.4	-13.9	-9.6
COc1cccc(OCC(=O)NC2CCCCCC2)c1	-28.0	6.8	-1.0	-1.2	-7.3	/
Cn1c(C(=O)NC2CCCCCC2)cc2c(=O)n(C)c3ccccc3c21	-16.6	11.3	-4.0	0.6	-0.9	/
CCc1ccc(-c2cc(C(=O)Nn3cnnc3)c3ccccc3n2)cc1	69.6*	4.0	-8.9	-6.2	-7.5	61.2*
c1ccc(-n2c(SCc3ccncc3)nnc2-c2ccco2)cc1	-15.8	-6.8	-3.5	0.8	-6.6	/
O=C(Nc1ccc(COc2ccccc2)cc1)Oc1ccccc1N1CCOCC1	58.6*	1.0	-2.3	i	7.1	32.3
CN(C)c1ccc(C(=O)NCCn2nc(-c3ccccc3)ccc2=O)cc1	/	/	/	/	-2.0	/
CCOC(=O)c1nn(-c2ccccc2)c(=O)c2c(NC(=O)Cn3c(=O)oc4ccccc43)scc12	/	/	/	/	-1.0	/
ClCCCc1cn(C[C@H]2CC[C@@H]([C@@H]3CC[C@H](Cn4cc(CCCCl)nn4)O3)O2)nn1	68.3*	-2.1	-1.9	-9.5	-19.1	-12.7
CCOC(=O)c1cnc2c(-c3ccccc3OC)c(C)nn2c1C	76.5*	-9.9	-1.5	i	-32.6	-25.0
Cc1cc(/C=C2\SC(=S)N(C)C2=O)c(C)n1-c1ccc(O)cc1	76.1*	-9.1	-3.4	-0.3	2.6	77.3*
